Data on 36 molecules can be found in PubChem BioAssay (NCATS).

Inconclusive results are not listed. A call without a number means that no potency is given here. The source made the active and inactive calls. Calls follow the shape of the dose curve; as a rule, active = well fitted inhibition curve with a large enough effect; inconclusive = small, poorly fitted or top-dose-only effect; inactive = flat fitted curve, though single readings scatter.
Potency is read from the fitted curve at half-maximal effect.

Chain of Ubiquitin carboxyl-terminal hydrolase 1 (Homo sapiens) (O94782 whole entry, looked up): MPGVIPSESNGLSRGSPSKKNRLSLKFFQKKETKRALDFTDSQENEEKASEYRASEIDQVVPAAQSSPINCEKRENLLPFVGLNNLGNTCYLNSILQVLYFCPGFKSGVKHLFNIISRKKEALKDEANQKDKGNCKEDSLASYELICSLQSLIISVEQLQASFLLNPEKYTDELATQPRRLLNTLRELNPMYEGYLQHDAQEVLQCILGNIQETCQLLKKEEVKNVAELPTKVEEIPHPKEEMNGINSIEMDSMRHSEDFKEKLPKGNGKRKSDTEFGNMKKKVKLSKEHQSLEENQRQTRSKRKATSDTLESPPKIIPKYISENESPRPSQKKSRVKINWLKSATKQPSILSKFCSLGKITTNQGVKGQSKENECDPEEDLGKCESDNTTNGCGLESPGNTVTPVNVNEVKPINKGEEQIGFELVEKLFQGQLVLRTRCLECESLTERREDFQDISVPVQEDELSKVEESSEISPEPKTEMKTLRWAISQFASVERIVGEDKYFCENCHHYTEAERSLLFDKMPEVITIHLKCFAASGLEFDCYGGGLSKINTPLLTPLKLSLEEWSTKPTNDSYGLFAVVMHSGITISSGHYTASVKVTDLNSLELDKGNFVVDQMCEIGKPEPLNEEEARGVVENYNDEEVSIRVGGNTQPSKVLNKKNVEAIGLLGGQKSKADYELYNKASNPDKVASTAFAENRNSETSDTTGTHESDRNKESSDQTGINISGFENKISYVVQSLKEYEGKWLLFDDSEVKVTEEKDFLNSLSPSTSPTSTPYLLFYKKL

The test concerns the target Ubiquitin carboxyl-terminal hydrolase 1 (Homo sapiens) (UniProt O94782). The experiment in a line: Inhibitors of USP1/UAF1: Pilot qHTS (AID 504865). Also: nearly all actives have a fitted effect of over 35% in size. The conditions noted are these: purified USP1/UAF1, Ub-rhodamine cleavage fluorescence; series mostly up to 114 µM. A digest of the protocol:
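Kinetic fluorescence assay: 1nM USP1/UAF1, 15 min compound preincubation, then 150nM Ub-Rho; 480/540 nm.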
Consider `CCCCCl`, for which the Potency entry is “inactive”. The same measure for `CCC(C)(S(=O)(=O)CC)S(=O)(=O)CC`: “inactive”; for `ClC=C(Cl)Cl`: “inactive”. `CCCC(C)(COC(N)=O)COC(=O)NC1CC1` (stereo unspecified): the Potency result was “inactive”. In the case of `CCON=O` it was “inactive”; in that of `CCC1(c2ccccc2)C(=O)NC(=O)N(C(=O)c2ccccc2)C1=O` (stereo unspecified), “inactive”; in that of `CC(C)(C)c1cc(O)ccc1O`, “inactive”. The same measure for `CNC(C)C(O)c1ccc(O)cc1` (stereo unspecified): “inactive”. The same measure for `Clc1ccc(Cl)cc1`: “inactive”; for `O=C(CS(=O)C(c1ccccc1)c1ccccc1)NO` (stereo unspecified): “inactive”; for `C=CCN=C=S`: “inactive”. Regarding `CCCCCCCCOC(=O)c1ccccc1C(=O)OCCCCCCCC`, the Potency result is “inactive”.

`Clc1ccc(C2(Cn3cncn3)OCCO2)c(Cl)c1`: the Potency result was “inactive”. For `CC(=O)OC1CN2CCC1CC2` (stereo unspecified), the Potency result was “inactive”.

Take `C=CCC1(C(C)CCC)C(=O)N=C(S)NC1=O` (stereo unspecified): the Potency entry was “inactive”. The same measure for `C=CCN1CC[C@]23c4c5ccc(O)c4O[C@H]2[C@@H](O)C=C[C@H]3[C@H]1C5`: “inactive”. The same measure for `CC(C)(O)C1C2OC(=O)C1C1(O)CC3OC34C(=O)OC2C14C` (stereo unspecified): “inactive”; for `C#CC(C)(O)CC` (stereo unspecified): “inactive”; for `CNC1(c2ccccc2Cl)CCCCC1=O` (stereo unspecified): “inactive”.

For the molecule `N#CN`, the Potency entry is “inactive”.

Regarding `COC([CH2][Hg])CNC(=O)c1ccccc1OCC(=O)O` (stereo unspecified), the Potency entry is “inactive”. The same measure for `CCC(=O)O[C@@](Cc1ccccc1)(c1ccccc1)[C@@H](C)CN(C)C`: “inactive”; for `O=C1CCO1`: “inactive”. For `N#CC1(N2CCCCC2)CCCCC1`, the Potency result was “inactive”.

On to `CN1CCCC(=C(c2cccs2)c2cccs2)C1`, for which the Potency result is “inactive”. The same measure for `Oc1cccc[c]1[Hg][Cl]`: 44.7 µM (active); for `CCCC(=O)OC(C(Cl)(Cl)Cl)P(=O)(OC)OC` (stereo unspecified): “inactive”. In the case of `C[C@]12CCC(=O)C[C@@H]1CC[C@@H]1[C@@H]2CC[C@]2(C)[C@@H](O)CC[C@@H]12` it was “inactive”; in that of `Oc1cc(Cl)c(Cl)cc1Cl`, “inactive”. For `CCC1(c2ccccc2)C(=O)NC(=O)NC1=O`, the Potency result is “inactive”. The same measure for `CCCC(C)C1(CC)C(=O)NC(=O)NC1=O` (stereo unspecified): “inactive”; for `[N-]=[N+]=CC(=O)OCC(N)C(=O)O` (stereo unspecified): “inactive”. The same measure for `[O]=[Cd]`: “inactive”; for `OC(c1ccccc1)(c1ccccc1)C1CN2CCC1CC2` (stereo unspecified): “inactive”. The same measure for `COC1=CC=C2[C@H]3Cc4ccc(OC)c5c4[C@@]2(CCN3C)[C@H]1O5`: “inactive”.

Regarding `CCNC(C)Cc1cccc(C(F)(F)F)c1` (stereo unspecified), the Potency result is “inactive”.
